Screens deposited in PubChem by National Center for Advancing Translational Sciences (NCATS).
TDP-43 yeast inh: rescues yeast growth from TDP-43 toxicity; TDP-43 expressing yeast growth rescue, BacTiter-Glo, 24 h; Potency, µM (doses to about 46.1 µM), for inactives: at the highest dose growth rescue (activation), usual class: activators; 410,000 tested, 1.8% active; note: % of control where 0% means no effect; nearly all actives have a fitted effect of over 50% in size
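Galactose-induced TDP-43 yeast, OD600=0.02, compound pinned; 24 hr, 30 deg C; BacTiter-Glo luminescence for growth. Inhibitors of TDP-43 toxicity read as activators.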
Abeta rescue: A-beta toxicity reversal in yeast | yeast expressing A-beta42, growth rescue, OD600, 48 h; response scale: 0% DMSO, 100% iron-clioquinol control | Potency, µM (series often up to 46.1 µM), hits mostly activators | 410,000 tested, 0.063% active | AID 1347071; note: nearly all actives have a fitted effect of over 55% in size
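Growth rescue measured by 600 nm absorbance after 48 h yeast culture at 30 C with compound. Values normalized between DMSO and an equimolar ferric chloride plus clioquinol control.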
FUS yeast rescue: FUS proteinopathy suppression in yeast; AID 1347120; S. cerevisiae FUS-expressing, growth rescue, OD600, 24 h; 390,000 tested, 0.24% active; Potency, µM (top dose mostly 76.6 µM), actives largely listed as activators;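 note: plate controls were DMSO vehicle for no effect and reference control for full effect; nearly all actives have a fitted effect of over 55% in size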
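FUS-expressing yeast, raffinose-pregrown, induced in 2% galactose minimal medium at OD 0.005; compounds in a dilution series, 24hr at 30C. Growth restoration read as absorbance at 600 nm. CP55940 positive control, DMSO negative.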
aSyn rescue: alpha-synuclein toxicity inhibition in yeast; Potency, µM (top dose mostly 46.1 µM), inactives show at the top dose growth rescue (activation), usual class: activators; Yeast expressing alpha-synuclein, growth rescue, BacTiter-Glo, 24 h; AID 652106; 370,000 tested, 0.14% active; note: % of control where 0% means no effect; nearly all actives have a fitted effect of over 65% in size
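Galactose-induced alpha-syn yeast (OD600=0.02, raffinose-pregrown) + pinned cpd, 24 hr, 30 deg C; growth by BacTiter-Glo luminescence. Growth restoration scores as activation.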
Starred values were filed as active, the others as inactive; i = inactive; ? = inconclusive; / = not tested or not shown; [ ] = dose if it differs, or a comment. Sampled rows, rich in hits. Any-hit rate of the full collection: about 2.1%. Calls come from the whole dose curve; as a rule, active = well fitted curve in the direction sought with a large enough effect; inconclusive = small, poorly fitted or top-dose-only effect, or another doubt; inactive = no such curve, though single readings can be large; an effect the other way counts as inactive or inconclusive. Potency is the fitted concentration of half-maximal effect.

SMILES | TDP-43 yeast inh | Abeta rescue | FUS yeast rescue | aSyn rescue
O=C(COc1ccccc1)Nc1sc2c(c1C(=O)Nc1ccccc1)CCCCC2 | 7.1% | i | i | /
Clc1ccc(-c2noc(CSc3nnc(-c4ccncc4)n3-c3ccccc3)n2)cc1 | -0.9% | i | ? | 10.2%
CCOc1ccc(C(=O)N2CCC(c3noc(-c4ccc(S(=O)(=O)N5CCCC5)cc4)n3)CC2)cc1 | 0.9% | i | 15.8µM* | /
O=C(NCc1ccco1)c1ccc(-c2ccc(F)c(F)c2)c2ccoc12 | 20µM* | i | i | 1.1%
COCCN1C(=O)C(=O)/C(=C(/O)c2ccc(S(=O)(=O)N3CCOCC3)cc2)C1c1cccc(OC)c1 (centres undefined) | -8.0% | i | 5.01µM* | -7.2%
Cc1cc(C)nc(Sc2ncnc3c2oc2ccccc23)n1 | 22.4µM* | i | i | 12.5%
Cc1ccc(S(=O)(=O)N(C)C)cc1NC(=O)C(C)OC(=O)C1CCCCC1 (centres undefined) | 3.4% | i | i | -10.2%
C[C@@H]1CCCN1c1cccc2c1S(=O)(=O)N1CC[C@H](C1)O2 | / | / | i | /
Cc1oc2ncnc(N3CCCCC3)c2c1C(=O)N1CCN(c2cccc(C(F)(F)F)c2)CC1 | 22.4µM* | i | ? | /
Cc1cccc(NC(=S)NNc2cccc(Cl)c2)c1 | 10.7% | 12.6µM* | i | 12.6%
COc1ccccc1Cc1c(-c2ccc(F)cc2)nc2c(C)cc(Br)cn12 | ? | i | i | 22.7%
Cc1cccc(OCC(=O)N(Cc2ccccc2)c2c(N)n(Cc3ccccc3)c(=O)[nH]c2=O)c1 | -6.5% | i | i | -2.8%
COc1cc(C(C)=O)ccc1OCC(=O)N(CCC1=CCCCC1)c1c(N)n(Cc2ccccc2)c(=O)[nH]c1=O | 22.2% | i | i | 0.2%
Nc1nc(Cl)cc(Nc2ccccc2Cl)n1 | 21.6% | i | i | -13.3%
N#Cc1cccc2c1-c1ccccc1/C2=N/NC(N)=O | 15.8% | i | i | 1.1%
CCOc1cc(/C=C/c2ccc3cccc([N+](=O)[O-])c3n2)ccc1O | 15.8µM* | i | / | 1.7%
CC(C)(C)OC(=O)NCCCC[C@H](NC(=O)c1[nH]cnc1C(=O)Nc1ccc(Cl)cc1)C(=O)OC(C)(C)C | 8.5% | i | 15.8µM* | 4.8%
CC1(c2ccccc2)NC(=O)N(CC(=O)NCC2CCCO2)C1=O (centres undefined) | 2.7% | i | / | -1.5%
Cc1ccc(Cn2ccn(Cc3ccccc3F)c(=O)c2=O)cc1 | 5.7% | i | i | /
COc1cccc(-c2cc(N3CCN(C(=O)c4ccoc4)CC3)n3nc(-c4cccc(Cl)c4)cc3n2)c1 | 3.55µM* | i | i | 7.2%
O=c1[nH]c(-c2ccco2)nc2sc3c(c12)CCCC3 | 17.8µM* | i | / | -6.8%
COc1cccc(N2CCN(C(=O)CCSCc3ccccc3F)CC2)c1 | 15.8µM* | i | i | 2.4%
CN(Cc1ccc(Cl)cc1Cl)C(=O)CNC(=O)c1ccco1 | 29.6% | i | i | 6.9%
COc1ccc(OCc2cc(=O)c3ccc4c(c3o2)C=CC(C)(C)O4)cc1OC | 35.5µM* | i | i | -3.4%
CNc1ccc(-c2nc(-c3ccncc3)no2)cc1[N+](=O)[O-] | -2.8% | i | i | /
SMILES | TDP-43 yeast inh | Abeta rescue | FUS yeast rescue | aSyn rescue
Cc1ccccc1-c1nc(C(=O)NCC2CCCO2)cc2c1[nH]c1ccccc12 (centres undefined) | 10µM* | i | i | 6.4%
CCOC(=O)c1cc(-c2ccc(F)cc2)n(CCC(=O)NCCc2ccc(C)cc2)c1C | -1.3% | i | i | /
COc1ccc(NC(=O)c2cc3c(=O)n(C)c4cc(Cl)ccc4c3s2)cc1Cl | 13.4% | i | i | /
N#Cc1ccccc1COC(=O)CCC(=O)c1cccs1 | 21.8% | i | i | -6.4%[1.84 µM]
Cc1cccc(CSCCNC(=S)Nc2ccccc2)c1 | 15.8µM* | i | / | -2.7%
COc1ccccc1/C=C1\NC(=S)N(CC2CCCO2)C1=O (centres undefined) | 14.1µM* | i | i | 0.6%
O=C(Nc1ncc2c(n1)-c1ccccc1CC2)c1cccc(Cl)c1 | 12.6µM* | i | / | -1.9%
O=C(c1ccc2c(Cl)c3c(nc2c1)CCCC3)N1CCN(c2ccc(F)cc2)CC1 | 15.8µM* | i | i | -2.0%
O=C(COC(=O)/C=C/c1ccc(F)cc1)NCc1ccc2c(c1)OCO2 | -12.0% | i | i | -6.1%
Cc1ccc(NC(=O)C(=O)NNC(=O)c2cccs2)cc1 | 2.8% | i | i | -4.6%
CCO[C@H]1OC(C(=O)NCc2ccccc2)=C[C@@H](c2ccc(C(F)(F)F)cc2)[C@@H]1CCCO | 3.5% | i | ? | ?
CCOc1ccc(NS(=O)(=O)c2ccc(NS(C)(=O)=O)cc2)cc1 | -8.8% | i | i | -9.7%
COc1ccccc1N1CCN(C(=O)Cc2ccc(Cl)cc2)CC1 | 2.4% | i | i | 21.1%
Cc1cc(C(=O)COc2cccnc2[N+](=O)[O-])c(C)n1Cc1cccs1 | -18.1% | i | i | 3.8%
CCCOc1ccc(C(=O)c2nc3c(n2O)CCCC3)cc1 | 12.6µM* | i | i | /
C=C1CCC2C(C)(C)[C@@H](O)CC[C@@]2(C)[C@@H]1COc1ccc2ccc(=O)oc2c1 (some centres undefined) | 12.1% | i | i | 17.8µM*
CC(C)(C)c1ccc(OCCC(=O)OCC(=O)NC2CC2)cc1 | 12.6µM* | i | i | ?
C[C@@]12C(=O)Nc3ccc(F)cc3C(=O)N1[C@H]1c3ccccc3OC[C@@H]1[C@@H]2c1ccccc1 | 14.1µM* | i | ? | 7.4%
CCc1ccc(-c2nc(CN3CCC(C(=O)NCc4ccc(F)cc4)CC3)c(C)o2)cc1 | 2µM* | i | i | /
O=C(c1cc(-c2ccccc2)nc2ccccc12)N1CCc2ccccc2C1 | 25.1µM* | i | / | -15.8%
OC[C@@H]1CN(Cc2ccc(Cl)cc2)C[C@H](n2cnc3c(N4CCN(c5ccccc5)CC4)ncnc32)O1 | 31.6µM* | i | ? | ?
COc1ccccc1CNC(=O)COCc1cc(-c2ccc3c(c2)OCO3)on1 | 22.4µM* | i | ? | /
N#Cc1nc(-c2ccc(COc3ccc(Cl)cc3)o2)oc1N1CCC(C(N)=O)CC1 | 12.9% | i | i | /
O=C(CCc1nnc(C2(c3ccc(Cl)cc3)CCC2)o1)NCCCn1cccn1 | -1.5% | i | i | 1.4%
OC[C@@H]1CN(Cc2ccco2)C[C@H](n2cnc3c(N4CCN(c5ccccc5)CC4)ncnc32)O1 | 13.6% | i | i | -9.2%
SMILES | TDP-43 yeast inh | Abeta rescue | FUS yeast rescue | aSyn rescue
O=S(=O)(NCc1ccccc1)c1ccc(-n2cccn2)cc1 | ? | i | i | 14.5%
S=C(Nc1cccc(Br)c1)c1ccccc1 | 12.6µM* | ? | i | -10.5%
O=C(CSc1ccc(-c2ccccn2)nn1)NCc1ccc(F)cc1 | 15.8µM* | i | ? | -16.2%
COc1ccccc1NS(=O)(=O)c1ccc(-c2cnc(C3CC3)o2)cc1 | 27.8% | i | i | 26.9%
CC(C)CC(=O)Nc1ncc([N+](=O)[O-])s1 | 4.6% | i | i | ?
COc1cccc(CN2C(=NC(=O)C3CC3)SC3CS(=O)(=O)CC32)c1 (centres undefined) | 7.8% | i | i | 0.0%
Cc1cc(C)cc(OCC(=O)N2CCC(c3nc4ccccc4o3)CC2)c1 | 22.4µM* | i | i | /
